Holding throughout (experiment): DAPPL (digital affinity profiling via proximity ligation, sequencing); 10 mM Tris-HCl pH 7.5, 50 mM NaCl, 1 mM DTT, 4% glycerol, room temperature, 30 min; GST-TFs on glutathione beads, 16-mer random dsDNA library, 0.1% formaldehyde crosslink after washing; high values mean tight binding
Holding throughout (details): protein: recombinant; tags: N-terminal GST; dsDNA, one strand shown

One assay has as its target T1, FLI1 (Homo sapiens, UniProt Q01543 1-452).
T1 sequence: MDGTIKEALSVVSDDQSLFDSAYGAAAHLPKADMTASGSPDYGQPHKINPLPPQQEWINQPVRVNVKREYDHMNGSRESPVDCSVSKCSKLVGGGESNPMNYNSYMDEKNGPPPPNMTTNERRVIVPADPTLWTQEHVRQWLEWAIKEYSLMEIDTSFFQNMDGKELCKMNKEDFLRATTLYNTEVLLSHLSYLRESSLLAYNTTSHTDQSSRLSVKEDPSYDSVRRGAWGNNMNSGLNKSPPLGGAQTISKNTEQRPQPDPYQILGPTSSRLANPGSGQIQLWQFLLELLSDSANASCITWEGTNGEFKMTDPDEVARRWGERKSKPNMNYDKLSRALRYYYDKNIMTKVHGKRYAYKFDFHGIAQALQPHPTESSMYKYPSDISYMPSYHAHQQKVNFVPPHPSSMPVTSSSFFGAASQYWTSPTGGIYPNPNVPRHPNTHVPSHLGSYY
Put shortly:
(§1)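 Sequencing on an Illumina NextSeq500 followed washing, crosslinking with 0.1% formaldehyde, proximity ligation (BsaI/T4 ligase, 1 h, 37 °C) and PCR amplification of pools that had been incubated for 30 min at room temperature with 200 nmole of a random double-stranded 16-mer DNA library in Tris/NaCl/DTT/glycerol buffer. Each pool held DNA-barcoded human transcription factors, expressed in yeast as GST fusions and captured on glutathione beads, plus a tag-only sample. Binding signal is a hexamer's read frequency for a factor divided by its frequency in the tag-only sample.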

The next assay concerns the target T2, ELK1 (Homo sapiens, UniProt P19419 1-428).
T2 sequence: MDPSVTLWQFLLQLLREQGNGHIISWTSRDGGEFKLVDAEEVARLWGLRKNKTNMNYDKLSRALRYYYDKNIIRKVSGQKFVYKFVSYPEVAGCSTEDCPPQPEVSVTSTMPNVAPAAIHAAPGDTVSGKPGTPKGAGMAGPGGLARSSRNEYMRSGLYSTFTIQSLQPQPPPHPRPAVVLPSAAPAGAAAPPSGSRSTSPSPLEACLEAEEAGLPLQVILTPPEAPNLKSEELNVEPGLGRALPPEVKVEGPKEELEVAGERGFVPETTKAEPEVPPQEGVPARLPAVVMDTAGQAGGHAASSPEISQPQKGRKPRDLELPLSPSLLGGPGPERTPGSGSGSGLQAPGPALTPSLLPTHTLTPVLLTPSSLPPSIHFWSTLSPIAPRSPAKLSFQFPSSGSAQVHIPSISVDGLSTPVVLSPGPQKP
Put shortly: as §1

The target of a further assay is T3, GABPA (Homo sapiens, UniProt Q06546 1-454).
T3 sequence: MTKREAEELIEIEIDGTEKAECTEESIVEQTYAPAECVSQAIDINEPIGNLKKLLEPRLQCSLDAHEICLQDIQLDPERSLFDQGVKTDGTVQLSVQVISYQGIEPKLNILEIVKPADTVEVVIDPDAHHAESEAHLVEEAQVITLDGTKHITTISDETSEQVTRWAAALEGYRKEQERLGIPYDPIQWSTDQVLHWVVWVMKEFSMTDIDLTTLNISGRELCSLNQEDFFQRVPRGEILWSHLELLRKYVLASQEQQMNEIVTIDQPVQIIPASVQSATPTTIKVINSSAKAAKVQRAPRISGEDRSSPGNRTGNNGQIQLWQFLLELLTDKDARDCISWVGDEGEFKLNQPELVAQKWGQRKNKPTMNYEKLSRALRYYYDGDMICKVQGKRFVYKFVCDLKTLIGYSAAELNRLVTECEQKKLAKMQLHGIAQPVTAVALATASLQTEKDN
In outline:
as §1

The next assay concerns the target T4, ERG (Homo sapiens, UniProt P11308 1-479).
T4 sequence: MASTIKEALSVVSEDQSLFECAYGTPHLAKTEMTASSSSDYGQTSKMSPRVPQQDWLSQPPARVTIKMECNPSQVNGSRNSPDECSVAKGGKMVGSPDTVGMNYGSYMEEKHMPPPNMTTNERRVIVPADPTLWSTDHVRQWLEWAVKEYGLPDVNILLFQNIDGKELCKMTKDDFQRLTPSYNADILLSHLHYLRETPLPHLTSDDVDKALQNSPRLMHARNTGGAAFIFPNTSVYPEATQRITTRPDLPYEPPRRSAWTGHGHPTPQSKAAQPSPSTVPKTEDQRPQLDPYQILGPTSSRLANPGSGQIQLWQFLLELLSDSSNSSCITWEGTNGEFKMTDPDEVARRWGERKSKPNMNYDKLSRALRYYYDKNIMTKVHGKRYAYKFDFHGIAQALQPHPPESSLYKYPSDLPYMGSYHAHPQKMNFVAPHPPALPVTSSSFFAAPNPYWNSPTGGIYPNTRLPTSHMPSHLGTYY
Put shortly:
as §1

A further assay has as its target ELF1 (Homo sapiens, UniProt P32519 1-619). In outline:
as §1

The target in a further assay is T5, EHF (Homo sapiens, UniProt Q9NZC4 1-300).
T5 sequence: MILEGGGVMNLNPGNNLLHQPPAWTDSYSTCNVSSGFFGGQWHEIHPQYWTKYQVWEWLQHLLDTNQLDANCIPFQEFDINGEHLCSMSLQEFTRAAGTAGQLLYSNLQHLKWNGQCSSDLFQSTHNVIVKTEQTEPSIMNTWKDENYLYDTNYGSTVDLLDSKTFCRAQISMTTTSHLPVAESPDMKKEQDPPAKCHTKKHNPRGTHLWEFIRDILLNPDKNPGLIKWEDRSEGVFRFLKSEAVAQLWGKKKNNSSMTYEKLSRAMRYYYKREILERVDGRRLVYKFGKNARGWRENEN
Put shortly:
as §1

In another assay the target is SPI1 (Homo sapiens, UniProt P17947 1-270). In outline:
as §1

A further assay concerns the target T6, ELK3 (Homo sapiens, UniProt P41970 1-407).
T6 sequence: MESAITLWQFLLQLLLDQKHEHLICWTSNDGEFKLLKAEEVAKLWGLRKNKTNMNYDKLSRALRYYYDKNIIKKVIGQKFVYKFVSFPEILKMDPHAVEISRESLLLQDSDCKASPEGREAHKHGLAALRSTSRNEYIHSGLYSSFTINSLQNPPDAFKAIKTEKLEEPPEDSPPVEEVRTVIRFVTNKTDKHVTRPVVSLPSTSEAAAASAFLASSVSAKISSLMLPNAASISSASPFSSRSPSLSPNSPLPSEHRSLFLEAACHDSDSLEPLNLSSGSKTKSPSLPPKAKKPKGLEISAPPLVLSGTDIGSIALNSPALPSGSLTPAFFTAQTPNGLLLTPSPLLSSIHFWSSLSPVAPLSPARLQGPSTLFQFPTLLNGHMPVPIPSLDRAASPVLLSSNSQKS
Put shortly:
as §1

In a further assay the target is T7, FEV (Homo sapiens, UniProt Q99581 1-238).
T7 sequence: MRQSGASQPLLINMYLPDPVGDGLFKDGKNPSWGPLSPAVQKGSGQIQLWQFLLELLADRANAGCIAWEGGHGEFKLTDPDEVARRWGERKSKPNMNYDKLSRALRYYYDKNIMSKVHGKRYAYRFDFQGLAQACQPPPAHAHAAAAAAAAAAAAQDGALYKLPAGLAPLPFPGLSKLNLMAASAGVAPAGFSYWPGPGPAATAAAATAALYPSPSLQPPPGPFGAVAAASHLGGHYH
In outline: as §1

The next assay has as its target ETV5 (Homo sapiens, UniProt P41161 1-510). In outline:
as §1

A further assay deals with T8, SPIC (Homo sapiens, UniProt Q8N5J4 1-248).
T8 sequence: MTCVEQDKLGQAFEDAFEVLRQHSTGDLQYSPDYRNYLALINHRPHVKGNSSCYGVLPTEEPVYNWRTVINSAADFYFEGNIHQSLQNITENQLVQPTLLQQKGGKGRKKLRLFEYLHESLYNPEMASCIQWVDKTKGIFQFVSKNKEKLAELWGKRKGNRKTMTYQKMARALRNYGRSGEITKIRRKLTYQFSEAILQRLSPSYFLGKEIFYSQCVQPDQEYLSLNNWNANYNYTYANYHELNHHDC
In outline:
as §1

A further assay deals with ELF4 (Homo sapiens, UniProt Q99607 1-663). In outline:
as §1

In another assay the target is T9, ELK4 (Homo sapiens, UniProt P28324-2 1-405).
T9 sequence: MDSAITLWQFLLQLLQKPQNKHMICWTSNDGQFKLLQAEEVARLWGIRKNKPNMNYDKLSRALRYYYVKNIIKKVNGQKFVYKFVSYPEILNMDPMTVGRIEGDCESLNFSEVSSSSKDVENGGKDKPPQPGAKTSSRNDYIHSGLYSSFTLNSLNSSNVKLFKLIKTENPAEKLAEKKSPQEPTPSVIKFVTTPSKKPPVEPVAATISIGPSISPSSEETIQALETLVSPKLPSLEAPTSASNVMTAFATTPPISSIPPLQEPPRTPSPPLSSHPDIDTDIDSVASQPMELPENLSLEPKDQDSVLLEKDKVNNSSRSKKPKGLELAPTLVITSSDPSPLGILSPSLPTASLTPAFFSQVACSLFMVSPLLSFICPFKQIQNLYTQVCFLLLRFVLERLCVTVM
In outline:
as §1

For another assay, the target named is T10, ETV2 (Homo sapiens, UniProt O00321 1-342).
T10 sequence: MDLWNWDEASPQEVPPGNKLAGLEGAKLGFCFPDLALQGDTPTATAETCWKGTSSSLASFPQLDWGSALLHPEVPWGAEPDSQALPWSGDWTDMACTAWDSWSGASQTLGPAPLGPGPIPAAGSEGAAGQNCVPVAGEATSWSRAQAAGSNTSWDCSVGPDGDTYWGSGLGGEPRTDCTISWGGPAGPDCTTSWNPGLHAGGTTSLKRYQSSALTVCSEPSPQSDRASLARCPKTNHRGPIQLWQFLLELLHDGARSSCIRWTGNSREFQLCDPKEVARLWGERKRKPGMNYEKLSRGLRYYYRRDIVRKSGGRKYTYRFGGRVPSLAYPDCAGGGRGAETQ
Put shortly:
as §1

For the next assay, the target named is T11, ELF3 (Homo sapiens, UniProt P78545 1-371).
T11 sequence: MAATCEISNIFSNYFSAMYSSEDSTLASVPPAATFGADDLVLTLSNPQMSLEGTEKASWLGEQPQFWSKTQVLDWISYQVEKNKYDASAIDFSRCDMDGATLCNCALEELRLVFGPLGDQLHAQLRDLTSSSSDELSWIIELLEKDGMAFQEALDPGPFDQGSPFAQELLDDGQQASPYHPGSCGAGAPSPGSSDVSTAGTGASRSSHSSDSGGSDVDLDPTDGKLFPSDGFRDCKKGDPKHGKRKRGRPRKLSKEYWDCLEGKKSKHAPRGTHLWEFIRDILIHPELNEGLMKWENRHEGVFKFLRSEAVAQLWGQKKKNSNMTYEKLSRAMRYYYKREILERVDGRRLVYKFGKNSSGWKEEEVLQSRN
In outline:
as §1

The target in another assay is ETV1 (Homo sapiens, UniProt P50549 1-477). Put shortly: as §1
Chain of ETV1 (P50549 whole entry): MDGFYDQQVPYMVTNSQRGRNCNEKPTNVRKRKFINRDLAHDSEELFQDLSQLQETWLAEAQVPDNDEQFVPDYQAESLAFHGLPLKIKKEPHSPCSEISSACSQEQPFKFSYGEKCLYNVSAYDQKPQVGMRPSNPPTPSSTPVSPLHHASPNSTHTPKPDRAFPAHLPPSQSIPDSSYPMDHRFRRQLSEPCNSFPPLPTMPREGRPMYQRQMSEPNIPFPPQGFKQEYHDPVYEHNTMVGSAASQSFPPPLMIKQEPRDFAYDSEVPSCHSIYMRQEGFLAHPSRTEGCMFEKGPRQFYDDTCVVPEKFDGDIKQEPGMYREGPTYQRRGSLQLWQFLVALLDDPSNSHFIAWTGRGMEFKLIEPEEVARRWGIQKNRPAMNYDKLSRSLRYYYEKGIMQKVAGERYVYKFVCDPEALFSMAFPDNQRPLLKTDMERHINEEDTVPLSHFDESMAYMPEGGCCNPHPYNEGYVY

Chain of ETV5 (P41161 whole entry): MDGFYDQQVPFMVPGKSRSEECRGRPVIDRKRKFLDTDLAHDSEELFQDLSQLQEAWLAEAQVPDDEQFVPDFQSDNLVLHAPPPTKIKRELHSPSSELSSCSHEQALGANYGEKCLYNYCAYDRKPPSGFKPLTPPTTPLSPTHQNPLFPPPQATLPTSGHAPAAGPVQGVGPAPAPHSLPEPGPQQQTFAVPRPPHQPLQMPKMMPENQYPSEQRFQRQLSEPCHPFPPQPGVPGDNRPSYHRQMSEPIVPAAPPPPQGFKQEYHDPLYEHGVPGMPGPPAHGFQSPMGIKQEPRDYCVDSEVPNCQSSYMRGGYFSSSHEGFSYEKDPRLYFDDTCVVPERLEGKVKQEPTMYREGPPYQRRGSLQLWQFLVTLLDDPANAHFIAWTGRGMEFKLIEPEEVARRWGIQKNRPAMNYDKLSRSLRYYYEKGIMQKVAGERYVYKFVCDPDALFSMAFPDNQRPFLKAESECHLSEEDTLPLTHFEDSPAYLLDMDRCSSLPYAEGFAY
Chain of ELF1 (P32519 whole entry): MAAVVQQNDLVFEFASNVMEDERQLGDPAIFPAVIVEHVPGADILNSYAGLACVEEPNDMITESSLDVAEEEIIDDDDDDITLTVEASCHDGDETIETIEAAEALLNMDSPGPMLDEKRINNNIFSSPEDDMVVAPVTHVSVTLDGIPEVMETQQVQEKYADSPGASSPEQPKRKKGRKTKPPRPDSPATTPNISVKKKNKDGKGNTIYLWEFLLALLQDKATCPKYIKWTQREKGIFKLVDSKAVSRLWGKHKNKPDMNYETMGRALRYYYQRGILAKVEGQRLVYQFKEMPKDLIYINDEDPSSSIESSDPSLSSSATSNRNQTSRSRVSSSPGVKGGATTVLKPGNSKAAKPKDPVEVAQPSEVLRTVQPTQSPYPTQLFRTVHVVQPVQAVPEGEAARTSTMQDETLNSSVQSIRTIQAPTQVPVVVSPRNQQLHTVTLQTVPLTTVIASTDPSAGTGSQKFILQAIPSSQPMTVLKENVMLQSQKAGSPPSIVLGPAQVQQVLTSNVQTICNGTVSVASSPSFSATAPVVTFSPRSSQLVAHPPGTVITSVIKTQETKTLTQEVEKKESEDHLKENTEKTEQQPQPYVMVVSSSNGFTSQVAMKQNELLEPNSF
Chain of ELF4 (Q99607 whole entry): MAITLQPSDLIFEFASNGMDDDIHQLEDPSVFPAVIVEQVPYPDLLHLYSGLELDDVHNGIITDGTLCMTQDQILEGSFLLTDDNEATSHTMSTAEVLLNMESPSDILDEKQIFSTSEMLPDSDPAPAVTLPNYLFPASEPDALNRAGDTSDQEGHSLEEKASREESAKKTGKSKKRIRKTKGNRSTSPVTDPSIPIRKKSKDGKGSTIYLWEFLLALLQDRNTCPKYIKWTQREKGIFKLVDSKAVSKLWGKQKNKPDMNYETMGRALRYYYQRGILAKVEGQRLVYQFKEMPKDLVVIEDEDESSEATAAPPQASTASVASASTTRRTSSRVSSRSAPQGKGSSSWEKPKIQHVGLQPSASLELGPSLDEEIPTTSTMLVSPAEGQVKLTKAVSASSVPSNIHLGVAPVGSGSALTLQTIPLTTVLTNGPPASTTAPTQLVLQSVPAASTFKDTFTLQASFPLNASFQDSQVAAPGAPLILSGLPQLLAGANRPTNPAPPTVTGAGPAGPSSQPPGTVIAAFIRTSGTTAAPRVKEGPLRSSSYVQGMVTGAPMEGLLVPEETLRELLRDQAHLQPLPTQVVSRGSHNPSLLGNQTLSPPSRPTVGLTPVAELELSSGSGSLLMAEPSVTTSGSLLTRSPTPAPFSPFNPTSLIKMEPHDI

CAAGGT: the binding signal was 1.1 fold enrichment (6-mer frequency, TF over GST control) with FLI1; 1.13 fold enrichment (6-mer frequency, TF over GST control) with ELK1; 1.03 fold enrichment (6-mer frequency, TF over GST control) with GABPA; 1.07 fold enrichment (6-mer frequency, TF over GST control) with ERG; 1.05 fold enrichment (6-mer frequency, TF over GST control) with ELF1; 1.13 fold enrichment (6-mer frequency, TF over GST control) in the assay with EHF. Also, the binding signal was 1.02 fold enrichment (6-mer frequency, TF over GST control) with SPI1; 1.12 fold enrichment (6-mer frequency, TF over GST control) with ELK3; 1.04 fold enrichment (6-mer frequency, TF over GST control) with FEV; 1.04 fold enrichment (6-mer frequency, TF over GST control) with ETV5; 1 fold enrichment (6-mer frequency, TF over GST control) with SPIC; 1.11 fold enrichment (6-mer frequency, TF over GST control) in the assay with ELF4. Further, the binding signal in the assay with ELK4 is 1.16 fold enrichment (6-mer frequency, TF over GST control); with ETV2, 1.12 fold enrichment (6-mer frequency, TF over GST control); with ELF3 it was 1.15 fold enrichment (6-mer frequency, TF over GST control); in the assay with ETV1, 1.13 fold enrichment (6-mer frequency, TF over GST control).

The values above are taken from article PMC7862700, “An all-to-all approach to the identification of sequence-specific readers for epigenetic DNA modifications on cytosine”.
